Screening results (PubChem)
PME-1 primary: PME-1 inhibitors via competitive probe labeling, primary screen, biochemical, fluorescence polarization, FP-Rh probe, HTS | Protein phosphatase methylesterase 1 (Homo sapiens), Q9Y570 | recombinant PME-1 | inhibition, % at 5.9 µM | actives 0.53% (n = 320,000) | AID 2130, 2009;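 active means inhibition above the campaign mean of all compounds plus 3 SD, cut at about 26% in these data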;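 further: competitive labeling of PME-1 active site by serine hydrolase directed probe; 0% = PME-1 with DMSO and 100% = wells lacking PME-1 enzyme; inhibitors block probe labeling so polarization falls and inhibition rises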
Fam108B inh: mouse Fam108B serine hydrolase inhibitors, primary screen, counter-screen for RBBP9 inhibitor project, biochemical, fluorescence polarization. AID 1947, 2009. recombinant Fam108B, FP-Rh probe fluorescence polarization. actives 0.33% (n = 300,000). inhibition, % at 9.51 µM;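 active means inhibition above the screen mean inhibition plus 3 SD, computed separately per campaign, cut at about 18% in these data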;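 further: inhibitors lower polarization as less probe binds the enzyme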
GSTO1 inh: inhibitors of recombinant GSTO1, primary screen, counter-screen for RBBP9 inhibitor project, biochemical, fluorescence polarization; Glutathione S-transferase omega-1 (Homo sapiens), P78417; activity-based probe fluorescence polarization; inhibition, % at 5.96 µM; actives 1.1% (n = 300,000); AID 1974, 2009;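 active means inhibition above the campaign mean inhibition plus 3 SD, cut at about 35% in these data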;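 further: 0% = GSTO1-1 with DMSO and 100% = wells lacking GSTO1-1 enzyme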
LYPLA2 counter: LYPLA2 inhibitors, primary screen, counter-screen for PME1 inhibitor project, biochemical, fluorescence polarization, FP-Rh probe ABPP; Acyl-protein thioesterase 2 (Homo sapiens), O95372; recombinant LYPLA2; inhibition, % at 5.9 µM; actives 0.38% (n = 320,000); AID 2177, 2009;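 active means inhibition above the screen-wide mean plus 3 SD, limit set per campaign, cut at about 26% in these data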;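 further: 0% = LYPLA2 with DMSO and 100% = wells lacking LYPLA2 enzyme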
Target sequence (O95372 whole entry, looked up): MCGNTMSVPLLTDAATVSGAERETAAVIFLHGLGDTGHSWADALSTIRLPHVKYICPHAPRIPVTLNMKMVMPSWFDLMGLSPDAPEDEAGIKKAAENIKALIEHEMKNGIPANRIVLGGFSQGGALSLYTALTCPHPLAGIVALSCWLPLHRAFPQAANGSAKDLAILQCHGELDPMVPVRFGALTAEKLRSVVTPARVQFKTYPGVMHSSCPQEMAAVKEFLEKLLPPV
PAD4 FP inh: human PAD4 inhibitors, primary screen, biochemical, fluorescence polarization, 1536-well format; inhibition, % at 6.36 µM; recombinant PAD4, RCA probe fluorescence polarization; Protein-arginine deiminase type-4 (Homo sapiens), Q9UM07; actives 0.41% (n = 330,000);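 active means percent inhibition above a cutoff equal to the mean of all tested compounds plus 3 SD, cut at about 15% in these data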;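 further: 0% = PAD4 with RCA probe and DMSO and 100% = probe without PAD4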
LYPLA1 counter: LYPLA1 inhibitors, primary screen, counter-screen for PME1 inhibitor project, biochemical, fluorescence polarization, FP-Rh probe ABPP; Acyl-protein thioesterase 1 (Homo sapiens), O75608; recombinant LYPLA1; inhibition, % at 5.9 µM; actives 0.16% (n = 320,000); AID 2174, 2009;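 active means inhibition above the mean of all tested compounds plus 3 SD, set per campaign, cut at about 14% in these data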;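 further: inhibitors block serine hydrolase probe labeling of LYPLA1 so polarization falls; 0% = enzyme with DMSO and 100% = wells lacking LYPLA1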
Target sequence (O75608 whole entry, looked up): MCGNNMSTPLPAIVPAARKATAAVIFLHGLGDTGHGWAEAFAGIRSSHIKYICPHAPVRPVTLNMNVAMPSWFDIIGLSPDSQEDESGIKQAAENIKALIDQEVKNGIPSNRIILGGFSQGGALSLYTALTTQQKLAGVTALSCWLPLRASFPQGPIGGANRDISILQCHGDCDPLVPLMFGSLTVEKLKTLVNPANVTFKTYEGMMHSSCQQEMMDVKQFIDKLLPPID
PAD4 confirm: human PAD4 inhibitors, confirmation, biochemical, fluorescence polarization; shares compounds with PAD4 FP inh; AID 488796, 2010; inhibition, % at 6.36 µM; actives 28% (n = 1,200); recombinant PAD4, RCA probe fluorescence polarization;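 active means mean inhibition across replicates above the hit cutoff set by the earlier primary screen, cut at about 15% in these data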;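 further: inhibitors block active-site labeling by the probe so polarization falls; 0% = PAD4 with probe and DMSO and 100% = probe without PAD4 enzyme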
Numbers without * were called inactive; nt = no result shown. Only some compounds are listed: those with a hit (about 1.8% of all), similar ones and a draw of the others.

SMILES	PME-1 primary	Fam108B inh	GSTO1 inh	LYPLA2 counter	PAD4 FP inh	LYPLA1 counter	PAD4 confirm
CN(Cc1cccs1)C(=O)C1CC(=O)N(Cc2ccccc2)C1 (centres undefined)	-2	-2	-2	-3	1	1	nt
Cc1cc2cc(CNS(=O)(=O)c3ccccc3)ccc2n1C	3	6	5	-3	18*	3	1
COc1ccc2c(c1)CCc1cn3nc(C)cc3nc1-2	0	0	-4	4	16*	1	5
COc1cccc(CN(C(=O)COc2ccc(Cl)cc2)C2CCS(=O)(=O)C2)c1 (centres undefined)	-4	7	3	-1	2	-2	nt
CCCOc1ccc(/C(O)=C2/C(=O)C(=O)N(c3cc(C)on3)C2c2ccc(C(=O)OC)cc2)cc1 (centres undefined)	3	-3	-9	9	-4	4	nt
COc1ccc(C(=O)Nc2ccc(S(=O)(=O)Nc3cc(C)nc(C)n3)cc2)c(OC)c1	-3	-2	-9	-7	31*	-6	21*
COC(=O)CCCC1=CC2=C(c3ccccc3)C(=O)C(C)(OC(=O)C3CCCC3)C(=O)C2=CN1C1CCCC1 (centres undefined)	7	2	26	2	-15	-2	nt
CCOC(=O)N1CCN(c2c(NCCN3CCCCC3CC)c(=O)c2=O)CC1 (centres undefined)	2	-2	3	3	-3	-1	nt
O=C(COC(=O)c1c[nH]c2ccccc12)Nc1cccc(F)c1	-9	nt	nt	-7	-1	-7	nt
O=C(O)CCC(=O)Nc1ccc(SSc2ccc(NC(=O)CCC(=O)O)cc2)cc1	-5	-9	18	-8	56*	-3	50*
Cc1cc2nc3c(=O)[nH]c(=S)[nH]c3nc2cc1NC(=O)C(F)(F)F	9	-1	9	6	41*	1	39*
Cc1nn(-c2cccc(Cl)c2)c2c1C(c1cccnc1)C(C#N)=C(N)O2 (centres undefined)	0	4	7	-3	62*	-1	-8
COc1ccc(-n2sc3ccc(F)cc3c2=O)cc1	6	nt	nt	4	31*	-1	30*
O=C(Cn1ncc2c3ccccc3n(Cc3ccccc3F)c2c1=O)NCC1CCCO1 (centres undefined)	-5	0	-5	7	-3	-7	nt
Cc1ccc(C(NC(=O)Nc2ccccn2)C(Cl)(Cl)Cl)cc1F (centres undefined)	-2	1	0	-2	26*	1	2
O=C1C(=O)N(c2ccc(O)cc2)C(c2ccccc2[N+](=O)[O-])/C1=C(\O)c1ccccc1 (centres undefined)	3	-2	3	-4	24*	3	2
O=C(Nc1ccc(F)cc1F)C1CCN(S(=O)(=O)c2cccnc2)CC1	2	-3	-4	3	0	0	nt
Nc1ccc(OC(=O)Nc2ccc(O)cc2)cc1	10	9	59*	5	73*	0	-11
O=C1CSC(c2ccccc2O)N1Cc1ccccc1 (centres undefined)	-5	-2	5	-4	41*	0	0
CSC1=NCCN1C(=O)Cc1ccc(Cl)cc1	-1	1	-4	0	3	-2	nt
COc1cc2oc(=O)ccc2cc1[C@H](O)[C@@H](O)C(C)(C)O	6	nt	nt	5	45*	1	2
Cc1ccc(NC(=O)C(C)N2CCOCC2)c(C(=O)c2ccccc2)c1 (centres undefined)	-3	3	2	6	40*	4	2
O=C(CCCc1ccccc1)Nc1nccs1	-6	-1	-1	6	5	-1	nt
COc1ccc(C(CNC(=O)c2ccc(NS(=O)(=O)c3ccc(F)c(C)c3)cc2)N2CCOCC2)cc1 (centres undefined)	-5	3	0	-2	2	0	nt
O=C(N/N=C/c1cn(-c2cccs2)nc1-c1ccccc1)c1ccccc1Br	-54	-31	-15	-59	-7	-29	nt
Cn1nnnc1SCC(=O)N1CCN(S(=O)(=O)c2ccc(Cl)cc2)CC1	0	3	0	-8	17*	-3	-4
